These results are taken from PubChem BioAssay (Tox21).

Structures are written as SMILES. A number with no mark means an inactive call. Entries that show only a call come without a potency. The source made the active and inactive calls. Calls follow the shape of the dose curve; as a rule, active = well fitted curve in the direction sought with a large enough effect in the repeat runs; inconclusive = weak or mixed curves; inactive = flat fitted curve, though single readings scatter.

The nature of the experiment: qHTS assay to test for compound auto fluorescence at 460 nm (blue) in HepG2 cell free culture (AID 720685). The note with it: Cell-free culture medium, blue autofluorescence 405/460 nm; series mostly up to 91.3 µM. The text has this: U.S. Tox21 Program National Center for Advancing Translational Sciences [NCATS] NIH Chemical Genomics Center [NCGC] U.S. Environmental Protection Agency [EPA] National Institutes of Environmental Health Sciences [NIEHS] National Toxicology Program [NTP] U.S. Food and Drug Administration [FDA] Tox21 Assay Overview: Compound auto fluorescence often interferes with screening of the compound library against various biological targets and signaling pathways. Some of these compounds may have fluorophoric properties. Such properties may interfere with the assay outputs resulting in false positives and/or negatives. To decrease such complications and ensure the compound activities are relevant in terms of biological response, the Tox21 10K compound library was screened for auto fluorescence. From the fluorophores used as reporter signals in our screening assays, the auto fluorescence equivalencies of compounds against three fluorophores have been evaluated: Triamterene, Fluorescein and Rose Bengal sodium for blue, green and red fluorescence, respectively. The fluorescence intensities were measured using Excitation/Emission wavelengths at 405/460nm, 485/535nm and 540/590nm for blue, green and red labels, respectively. This assay includes the blue fluorescence data.
Tox21 Assay Protocol Summary: 5 uL of culture medium (MEM containing 10% FBS) per well was dispensed into black wall/clear bottom 1536-well plates using a Multidrop Combi Dispenser (ThermoFisher Scientific, Waltham, MA). After 23 nL compound or DMSO vehicle was transferred into assay plate by a pintool work station (Kalypsys, San Diego, CA), fluorescence intensities in the assay plates were measured by an Envision (PerkinElmer, Shelton, CT) plate reader using three labels for measuring blue, green and red fluorescence at […] 460, 535 and 590nm respectively.
As to `ClC(Cl)(Cl)c1ccc(C(Cl)(Cl)Cl)cc1`, the Potency result was “inactive”.
The same measure, in the same setting: as for `CC[C@H](C)[C@H](N)C(=O)O`, the entry is “inactive”.
On to `O=C(O)[C@@H]1[C@H]2C[C@H]3c4[nH]c5ccccc5c4CCN3C[C@@H]2CC[C@@H]1O`, for which the fluorescence, % of fluorescent control was 4.25% [at 18.6 µM].
Take `O=C(NN1CCCC1)NS(=O)(=O)c1ccc(Cl)cc1`: the Potency result was “inactive”.
On the same count and under the same terms, to `CC(C(=O)O)c1ccc(-c2ccccc2)c(F)c1` (stereo not given) belongs “inactive”; to `CCOC(=O)CC(=O)c1cc(F)c(Cl)nc1Cl`, “inactive”.
Regarding `OCC1CC2CC1C1CCC(CO)C21` (stereo not given), the Potency result was “inactive”.
On the same count and under the same terms, as for `CCN(CC)CCOc1ccc2c(c1)C(=O)c1cc(OCCN(CC)CC)ccc1-2`, the entry is “inactive”; as for `Cc1occc1S`, “inactive”; as for `Nc1nc(N)c(-c2ccccc2)s1`, “inactive”.
On the same count and under the same terms, as for `CC(C)NCC(O)c1cc(O)cc(O)c1` (stereo not given), the entry is “inactive”; as for `CCOc1cc(OCC)c(C(=O)CCC(=O)O)cc1OCC`, “inactive”.
Same read-out and setting: as for `CCCCCCOC(=O)CCC`, the entry is “inactive”; as for `O=C(O)Cc1cc(I)c(Oc2ccc(O)c(I)c2)c(I)c1`, “inactive”.
For the compound `CC1=CCC(C(C)C)C=C1` (stereo not given), the Potency entry is “inactive”.
Same read-out and setting: to `CC(Cc1cccc(C(F)(F)F)c1)NCCOC(=O)c1ccccc1` (stereo not given) belongs “inactive”; to `CCN(CCO)CCCC(C)Nc1ccnc2cc(Cl)ccc12` (stereo not given), “inactive”; to `Cc1ccc(C(C)c2ccc(C)c(C)c2)cc1C`, “inactive”.
Take `NCCCN(CCO)CCO`: the Potency entry was “inactive”.
The same measure, in the same setting: to `Oc1ccc(Cc2ccccc2)cc1` belongs “inactive”; to `CC(C)(C)C(=O)OCOP(=O)(COCCn1cnc2c(N)ncnc21)OCOC(=O)C(C)(C)C`, “inactive”; to `COC(=O)CSc1cc(N=c2sc(=O)n3n2CCCC3)c(F)cc1Cl`, “inactive”.
On to `CN1CCC(=C2c3ccccc3CCc3sccc32)CC1`, for which the Potency result was “inactive”.
On the same count and under the same terms, to `CN(C)CCCNCCCN` belongs “inactive”.
On the same count and under the same terms, to `C1=Cc2ccccc2C1` belongs “inactive”; to `COCCO`, “inactive”.
Consider `C=Cc1c(C)c2cc3[nH]c(cc4nc(cc5nc(cc1[nH]2)C(C)=C5CCC(=O)O)C(CCC(=O)O)=C4C)c(C)c3C=C`, for which the Potency result is “inactive”.
As for `CN(c1nccc(=O)[nH]1)C1CCN(c2nc3ccccc3n2Cc2ccc(F)cc2)CC1`, the Potency entry was “inactive”.
Regarding `CCCCC(CC)(CO)CO`, the Potency entry was “inactive”.
Same read-out and setting: as for `CCCCCC/C=C/C=O`, the entry is “inactive”.
For `N=C(N=C(N)N)N1CCOCC1`, the fluorescence, % of fluorescent control was 0.021% [at 18.6 µM].
For `CCOC(=O)C1=NN(c2ccccc2)C(=O)C1`, the Potency entry was “inactive”.
The same measure, in the same setting: to `O=C(Cl)c1ccc([N+](=O)[O-])cc1` belongs “inactive”; to `O=S1(=O)c2cccc3cccc(c23)N1CCCN1CCN(c2ccc(F)cc2)CC1`, “inactive”; to `COCCCCCCCCOCCC[Si](C)(O[Si](C)(C)C)O[Si](C)(C)C`, “inactive”.
Consider `NC(N)=NN=C(/C=C/c1ccc([N+](=O)[O-])o1)/C=C/c1ccc([N+](=O)[O-])o1`, for which the Potency entry was “inactive”.
Still for that read-out and setting: as for `O=C(CCN1CCN2CCCC2C1)N1c2ccccc2Sc2ccc(Cl)cc21` (stereo not given), the entry is “inactive”; as for `CC(=O)Nc1ccc(/C=N/NC(N)=S)cc1`, “inactive”; as for `CCCCC(CC)COCCCN` (stereo not given), “inactive”.
On the same count and under the same terms, to `c1ccc(-c2nc[nH]c2-c2ccccc2)cc1` belongs “inactive”.
